# Compound activity deposited in PubChem BioAssay by National Center for Advancing Translational Sciences (NCATS).
# Most compounds without a hit are left out; they make up all but 7.8% or so of the library.
# Lassa entry inh: Lassa virus entry inhibition; Lassa virus pseudotype entry inhibition, cell reporter; Potency, µM (doses to about 37.9 µM), inactives show top-dose activity change, negative = inhibition, hits mostly inhibitors; 300,000 compounds, 1.2% hits; calls by dose curve; tested in HEK293 cells; also: potency is read from the fitted curve at half-maximal effect; nearly all actives have a fitted effect of over 50% in size
# VACV mCherry inh: vaccinia inhibition (mCherry reporter) | Vaccinia virus mCherry reporter infection, fluorescence | Potency, µM (top dose mostly 36.5 µM), without a hit: top-dose activity change, negative = inhibition, actives largely listed as inhibitors | 310,000 compounds, 0.63% hits | AID 720579; calls by dose curve; tested in A549 cells; also: potency is read from the fitted curve at half-maximal effect; nearly all actives have a fitted effect of over 35% in size
# MARV entry inh: inhibitors of Marburg virus binding or cell entry; Marburg virus pseudotyped entry inhibition, cell reporter; Potency, µM (highest dose often 37.8 µM), for inactives: at the top dose activity change, negative = inhibition, actives largely listed as inhibitors; 300,000 compounds, 1.8% hits; AID 540276; calls by dose curve; tested in HEK293 cells; also: potency is read from the fitted curve at half-maximal effect
# HCV inhibitor: HCV inhibition; Huh7.5.1 HCVcc-Cre infection, luciferase reporter, 44 h; Potency, µM (titrated, usually from 41.8 µM), without a hit: at the top dose activity change, negative = inhibition, usual class: inhibitors; 340,000 compounds, 3.4% hits; AID 651820; active = well fitted inhibition curve with a large enough effect; inconclusive = small, poorly fitted or top-dose-only effect, or another doubt; inactive = no such curve, though single readings can be large or run the other way; also: potency is read from the fitted curve at half-maximal effect
#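 Reporter virus HCVcc-Cre (~0.5 moi) infects cells exposed to compound; seeding density 1,000 cells/well with 4 h settling beforehand. Luminescence, 15 sec read, taken 44 h post-infection following a 15 min RT substrate incubation.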
# HCMV antiviral: inhibitors of human cytomegalovirus | HFF cells, HCMV-luciferase reporter, 72 h; active compounds read low | activity change, negative = inhibition, % at 57.5 µM | 410,000 compounds, 4.5% hits | AID 1259415; in the data active = activity change below about -60%; inconclusive = no clear call, values can overlap the other calls; inactive = above about -39%
#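 Luciferase read-out from HCMV-luciferase-infected HFFs (MOI 1 PFU/cell) 72 h post infection at 37C; compounds added after 16 h cell attachment; activity normalized between buffer-only basal and Salinomycin (10uM) inhibitor controls.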
# Vaccinia Venus: inhibitors of vaccinia virus (Venus reporter). 330,000 compounds, 0.46% hits. Vaccinia virus Venus reporter expression, fluorescence. Potency, µM (highest dose often 36.5 µM), without a hit: at the highest dose activity change, negative = inhibition, actives largely listed as inhibitors; calls by dose curve; tested in A549 cells; also: potency is read from the fitted curve at half-maximal effect; nearly all actives have a fitted effect of over 30% in size
# * hit, by the source's call; i = inactive; ? = inconclusive; . = no result given; + = active, no number; ! = not active in a repeat; [ ] = remark or other dose. % is scaled to controls: 0 for no effect and ±100 for the full control effect.
SMILES,Lassa entry inh,VACV mCherry inh,MARV entry inh,HCV inhibitor,HCMV antiviral,Vaccinia Venus
COc1ccc(NC(=O)C2CCCN(CCCc3ccccc3)C2)cc1OCC(C)C (centres undefined),.,.,.,?,-91.2*,.
OCCN1CCN(Cc2ccc3c(c2)CN(Cc2cc4ccccc4o2)CCO3)CC1,.,-12.1%,.,.,.,2.1%
CC(NNC(=S)N1CCCCCC1)c1ccc2ccccc2n1 (centres undefined),.,5.62µM*,.,.,-93.5*,-24.9%
CCN1CCN(C(=O)c2ccccc2N(Cc2ccccc2)S(=O)(=O)c2ccc(C)cc2)CC1,?,.,5.8µM*,?,7.1,.
COC(=O)c1cc(NC(=O)CN(c2ccccc2)S(=O)(=O)N(C)C)ccc1Cl,-13.1%[46.1 µM],-9.0%,?,.,7.1,-1.1%
COc1cc(C2CC(=O)N(c3ccc(C)c(Cl)c3)C3=C2C(=O)OC3)cc(OC)c1OC (centres undefined),7.8%[46.1 µM],-3.5%,4.8%[46.1 µM],.,-6.6,-8.4%
CCOc1ccccc1NC(=O)C(C)Sc1cc(-c2ccccc2)nc(C)n1 (centres undefined),-13.4%[46.1 µM],-15.9%,-22.3%[46.1 µM],.,16.1,-12.1%
O=[N+]([O-])c1ccc(NCCCN2CCOCC2)c([N+](=O)[O-])c1,11.5%[46.1 µM],-11.8%,?,1.3%,2.1,33.7%
CN(C)CCP(=O)(c1ccccc1)c1ccccc1,17.5%[46.1 µM],-11.4%,-1.4%[46.1 µM],-8.2%,-18.3,-8.9%
Cc1ccc(C)c(N2CCN(C3CCCCC3NS(=O)(=O)c3ccccc3)CC2)c1 (centres undefined),.,.,.,11.2µM*,.,.
N#CCC(=O)N1CC2(CC(c3cccc(NC(=O)COc4ccc(Cl)cc4)c3)=NO2)C[C@@H]1C(N)=O (some centres undefined),.,i,.,-1.6%,-7.4,-3.4%
COC1=C[C@H](C(=O)N2CCCC2)[C@H](C)[C@@H](c2ccccc2)CC1=O,?,.,2.0%[14.2 µM],.,.,.
CCN1C(=O)NC(c2cccc(F)c2)C(C(=O)OC)=C1C (centres undefined),.,.,19.3%[14.2 µM],.,.,.
N#Cc1sc2nc(C3CC3)cc(-c3ccccc3)c2c1N,-22.7%,-2.0%,-19.6%,?,?,-1.8%
COc1ccc(OC2CCN(S(=O)(=O)c3cccc(F)c3)CC2)cc1,-27.6%[46.1 µM],19.7%,-2.8%[46.1 µM],?,-97.4*,10.3%
NS(=O)(=O)c1ccc(N=Cc2c(O)[nH]c3ccc4ncsc4c23)cc1,7.05µM*,.,.,.,.,.
COc1ccccc1-c1cc(C(F)(F)F)nc(S(=O)(=O)CCCC(=O)N2CCOCC2)n1,12.6µM*,?,11.2µM*!,?,-104.4*,?
Cc1ccc(NC(=S)NC(=O)/C=C/c2ccco2)c(O)c1,-23.1%[46.1 µM],-28.1%,-18.0%[46.1 µM],?,-63.9*,-1.4%
CCc1ccccc1NC(=O)C(CC)Sc1nc2cc3c(cc2c(=O)n1Cc1ccco1)OCO3 (centres undefined),?,.,?,?,-94.1*,.
Cn1c(=O)n(CCc2ccccc2)c(=O)c2c1nc1n2CCCN1CCc1ccccc1,?,.,?,?,-3.4,-31.2%
O=C(c1ccc([N+](=O)[O-])cc1)N(c1ccccn1)c1ccccn1,23.0%,-3.2%,9.3%[46.1 µM],13.3%,-17.9,-3.7%
Cc1ccc(NC(=O)c2ccc(NCCCN3CCOCC3)c([N+](=O)[O-])c2)cc1Cl,?,?,?,11.2µM*,?,?
CCN(CC)S(=O)(=O)c1ccc(OC)c(NC(=O)CSc2cc(C)ccc2C)c1,0.206µM*,-10.1%,?,?,-6.4,-20.7%
O=C1C2CCCCN2C(=O)N1CCCN1CCN(c2ccc(F)cc2)CC1 (centres undefined),4.3%[46.1 µM],i,-6.7%[46.1 µM],-28.4%,-0.2,-17.5%
N#Cc1c2ccc(OCC(N)=O)cc2n2ccccc12,.,.,.,12.6µM*,-14.4,.
SMILES,Lassa entry inh,VACV mCherry inh,MARV entry inh,HCV inhibitor,HCMV antiviral,Vaccinia Venus
C=CC(=O)N1C/C(=C/c2ccccc2)C(=O)/C(=C\c2ccccc2)C1,?,?,2.82µM*,6.31µM*,-97.1*,8.91µM*
C=C(C(=O)c1ccccc1)C(C)C(=C)C(=O)c1ccccc1,17.8µM*,?,7.94µM*,14.1µM*,-99.9*,?
CC(=O)Nc1ccc(N2CCN(c3ccc(C(F)(F)F)cn3)CC2)nc1,-8.0%[46.1 µM],?,?,?,-33.2,-12.3%
Cn1ncc2c(Nc3cccc(C#N)c3)ncnc21,7.0%[46.1 µM],-19.9%,.,.,-8.8,-9.2%
CCC1(C)NC(=O)N(/N=C/c2cc(OC)c(O)c(OC)c2)C1=O (centres undefined),-14.9%,-8.6%,7.6%,24.1%,26.5,-6.3%
O=c1cc2c(nn1Cc1c(Cl)cccc1Cl)-c1ccccc1CC2,0.3%,-26.5%,?,25.1µM*,-23.8,-18.4%
